Molecules are shown by their SMILES. Several values for one entry are separate records, joined by “and”; a condition that tells them apart may be missing. Identical values can stand only once. About 470 (0.67%) of roughly 70,000 compounds were called active. Where a call stands in place of a potency, no number is given. Inconclusive results (about 18%) are left out. The call rests on the fitted dose curve. The full list was thinned out, with actives kept by preference.

This is an account of results in PubChem BioAssay AID912 (National Center for Advancing Translational Sciences (NCATS), 2007).
Potency means the concentration at half of the fitted maximal effect.

This assay in a line: qHTS Assay for Anthrax Lethal Toxin Internalization. Further: nearly all actives have a fitted effect of over 50% in size. As to conditions: Cells, FRET ratio (460/530); series mostly up to 40 µM.
As to `CO[C@H]1COC(=O)CCC[C@@H](C)[C@H](OC)COC(=O)[C@@H](C)NC(=O)C/C=C\[C@@H]1C`, the activity change, negative = inhibition is -7.25% [at 8 µM] (inactive).

Turning to `COC(=O)NC(c1ccccc1)[C@]1(C(C)=O)CCCC1=O` (some centres undefined), the activity change, negative = inhibition was -2.74% [at 8 µM] (inactive).

For the compound `CC(C)C[C@@H](CC(=O)N[C@@H](CCC(=O)O)CC(=O)O)NC(=O)[C@@H]1CCCC[C@H]1NC(=O)C[C@@H](NC(=O)C[C@H](Cc1c[nH]c2ccccc12)NC(=O)[C@@H]1CCCC[C@H]1N)C(C)C`, the activity change, negative = inhibition entry was “inactive”.

For the compound `CN1CCc2nc(-c3ccccc3)c(-c3ccccc3)cc2C1`, the activity change, negative = inhibition was -6.08% [at 8 µM] (inactive).

For `OCCCNCc1ccccn1`, the activity change, negative = inhibition is 9.72% [at 8 µM] (inactive).

In the case of `CC(Cc1ccccc1)C(=O)N(C)Cc1ccccc1` (centres undefined), the activity change, negative = inhibition entry is “inactive”.

Consider `Cn1c(C(=O)N2CCC(C(N)=O)CC2)cc2c(=O)n(C)c3ccccc3c21`, for which the activity change, negative = inhibition entry is “inactive”.

Take `Cc1ccnc(N2CCC(C(=O)NC3CCCCCC3)CC2)n1`: the activity change, negative = inhibition entry is “inactive”.

As to `Cc1ncc(CC(=O)n2cc(C(=O)c3cc(Cl)ccc3O)cn2)s1`, the activity change, negative = inhibition entry is “inactive”.

`Cc1c(NC(=O)Nc2ccccc2Cl)sc(=S)n1C`: the activity change, negative = inhibition entry is “inactive”.

`Cc1ccccc1OCC(=O)Nc1ccc(N2CCN(C(=O)C(C)C)CC2)c(Cl)c1`: the Potency was 12.6 µM (active).

`C[C@]1(C(=O)NCCc2c[nH]c3ccccc23)C=C[C@@H](Cc2ccccc2)N1C(=O)c1ccccc1`: the activity change, negative = inhibition result was “inactive”.

In the case of `N#Cc1nc(Cc2ccccc2)oc1NCCc1ccccc1`, the activity change, negative = inhibition result is “inactive”.

Regarding `COc1ccc(N)c(OC)c1`, the activity change, negative = inhibition result is “inactive”.

`C=CCOC(=O)C(C(C)=O)C(NC(=O)OC)c1ccccc1` (centres undefined): the activity change, negative = inhibition is -6.02% [at 8 µM] (inactive).

As for `C/C(CCN1CCCCc2nc(C)c(C)cc21)=N\O[C@@H](C)c1cn([C@@H]2COC[C@@H]2O)nn1`, the activity change, negative = inhibition was 16% [at 8 µM] (inactive).

For the compound `CS(=O)(=O)N1CCC2(CC1)CN(c1ccncc1)C2`, the activity change, negative = inhibition result is “inactive”.

Regarding `COc1ccc(NC(=O)C2CCCN(S(=O)(=O)c3cccc4cccnc34)C2)cc1` (centres undefined), the Potency was 3.16 µM (active).

Consider `CC1CCCC(C)N1CCCNC(=O)c1cc2c(=O)n(C)c3ccccc3c2n1C` (centres undefined), for which the Potency was 3.98 µM (active).

With `CCN1CCCC1CNC(=O)c1cc2c(=O)n(C)c3ccccc3c2n1C` (centres undefined), the Potency was 10 µM (active).

With `CCOC(=O)N/N=C1/C[C@@H](O)[C@@H](O)[C@@H]2[C@@H]3C(=O)N(CC)C(=O)[C@H]3CC[C@H]12`, the activity change, negative = inhibition was 4.77% [at 8 µM] (inactive).

Consider `COC(=O)[C@@H]1CC[C@H](C)[C@@H](c2ccc(C)cc2)N1C(=O)c1ccc(/C=N\OC[C@@H](O)COCc2ccco2)cc1`, for which the activity change, negative = inhibition was 12.1% [at 8 µM] (inactive).

Regarding `CCCN(C/C=C\I)[C@@H]1CCc2cccc(O)c2C1`, the activity change, negative = inhibition result is “inactive”.

As for `CN(Cc1ccco1)c1ncncc1-c1ccoc1`, the activity change, negative = inhibition entry was “inactive”.

As for `C[N+](C)(C)CCCCCNCC12CC3CC(CC(C3)C1)C2`, the activity change, negative = inhibition result is “inactive”.

With `CC(C)C[C@@H](CC(=O)N[C@@H](CCC(=O)O)CC(=O)O)NC(=O)[C@@H]1CCCC[C@H]1NC(=O)C[C@@H](NC(=O)C[C@H](CO)NC(=O)[C@@H]1CCCC[C@H]1N)C(C)C`, the activity change, negative = inhibition result is “inactive”.

For the compound `N#Cc1nc(COc2ccc(-c3ccccc3)cc2)oc1NCc1cccnc1`, the activity change, negative = inhibition entry was “inactive”.

Turning to `CCCOC(=O)Nc1ccccc1C(N)=O`, the activity change, negative = inhibition entry is “inactive”.

In the case of `COC(=O)[C@@]1(Cc2ccc(F)cc2)[C@@H]2[C@@H](CC(=O)[C@H]2CC(=O)C(=O)N2CCCC2)CN1C(=O)c1ccccc1`, the activity change, negative = inhibition entry is “inactive”.

With `COC(=O)CCCCCN1C(=O)NC(c2ccc(-c3ccccc3)cc2)C(C(=O)OCc2ccccc2)=C1C` (centres undefined), the activity change, negative = inhibition result is “inactive”.

Consider `COc1ccc(C(=O)N2CCC3(CCCN(C(c4ccccc4)c4ccccc4)C3)CC2)cc1`, for which the activity change, negative = inhibition result was “inactive”.

On to `N#CCCn1c(=O)c(-c2cc(F)cc(F)c2)nc2cnc(Oc3ccccc3)nc21`, for which the activity change, negative = inhibition entry was “inactive”.

Regarding `NCCCNCCCCN(CCCN)/[N+]([O-])=N/O`, the activity change, negative = inhibition entry is “inactive”.

As to `C[C@@H]1C[C@H]2[C@@H]3C[C@H](F)C4=CC(=O)C=C[C@@]4(C)[C@]3(F)[C@H](O)C[C@]2(C)[C@@]1(O)C(=O)CO`, the activity change, negative = inhibition was 2.5% [at 3.58 µM] (inactive).

Regarding `CN(CCCNC(=O)CN1C(=O)CC(C)(C)S(=O)(=O)c2ccccc21)C1CCCCC1`, the activity change, negative = inhibition result was “inactive”.

`COC(=O)[C@@]1(C)C=C[C@@H](Cc2ccccc2)N1C(C)=O`: the activity change, negative = inhibition result is “inactive”.

For `C[C@@H](c1ccccc1)N1C(=O)[C@H]2[C@H]3[C@H](O)[C@H](O)C/C(=N/OC[C@@H](O)COCc4ccco4)[C@@H]3CC[C@@H]2C1=O`, the activity change, negative = inhibition was 0.141% [at 8 µM] (inactive).

As to `Cc1ccccc1N1CCN(S(=O)(=O)C[C@@]23CC[C@H](C[C@H]2NC(=O)[C@@H](N)CCS(C)(=O)=O)C3(C)C)CC1`, the activity change, negative = inhibition result was “inactive”.

For the compound `Oc1cc2c(cc1O)CN(C(=S)NCCc1ccc(Cl)cc1)CCC2`, the Potency is 15.8 µM (active).

Turning to `CNC(=O)C1(C)C=CC2(CCCCC2)N1C(C)=O` (centres undefined), the activity change, negative = inhibition entry is “inactive”.

Regarding `CSc1nnc2c(n1)OC(c1cn(C)c3ccccc13)N(C(C)=O)c1ccccc1-2` (centres undefined), the activity change, negative = inhibition entry was “inactive”.

For the compound `C=CCOC(=O)COCCC(C)C`, the activity change, negative = inhibition entry is “inactive”.

Consider `COc1ccccc1C(=O)C(O)c1ccccc1OC` (centres undefined), for which the activity change, negative = inhibition result is “inactive”.

Take `Cc1ccnc(-n2sc3ccccc3c2=O)n1`: the Potency is 0.316 µM (active).

`COC(=O)C1=C(C)N(Cc2ccccc2)C2=C3C(=O)N(c4ccccc4)C(=O)C3[C@@](O)(C(=O)OC)C(=O)N2C1c1ccccc1` (some centres undefined): the activity change, negative = inhibition is -8.4% [at 8 µM] (inactive) and -8.22% [at 8 µM] (inactive).

Regarding `O=C1OCCC=C1[C@@H](O)CCc1ccccc1`, the activity change, negative = inhibition was -3.54% [at 1.6 µM] (inactive).

With `CC(C)(C)NCC[C@@H](O)c1cc(C(F)(F)F)nc2c(C(F)(F)F)cccc12`, the activity change, negative = inhibition was -2.37% [at 8 µM] (inactive).

As for `COc1ccccc1CNc1ccnc(-c2c(C)noc2C)n1`, the activity change, negative = inhibition result was “inactive”.

For `Cn1c(=O)n2n(c1=O)[C@H]1[C@H](O)[C@H]3O[C@H]3C(=O)[C@H]1CC2`, the activity change, negative = inhibition was 12.4% [at 8 µM] (inactive).

In the case of `CC(C)(O)/C=C\C(=O)[C@](C)(O)[C@H]1[C@H](O)C[C@]2(C)[C@@H]3CC=C4[C@@H](C=C(O)C(=O)C4(C)C)[C@]3(C)C(=O)C[C@@]12C`, the Potency was 0.0316 µM (active).

With `CC(C)CO`, the activity change, negative = inhibition result is “inactive”.

With `O=C(O)c1nccnc1C(=O)Nc1ccc(Br)cn1`, the activity change, negative = inhibition entry is “inactive”.

Regarding `Cc1cc(C)cc(C#CC2C=CC(Oc3ccc(C4CCCC4)cc3)C(CO)O2)c1` (centres undefined), the activity change, negative = inhibition was -16.6% [at 8 µM] (inactive).

As for `Cn1c2c(c(=O)n(C)c1=O)C1c3ccccc3OCC1C(C)(C)O2` (centres undefined), the activity change, negative = inhibition result is “inactive”.
